Measurements as given in PubChem BioAssay AID493231 (Broad Institute, 2011).
Measured potencies and affinities stand elsewhere. Active and inactive are the calls of the source. How the calls were made is not given here.

Target: Acyl-homoserine lactone acylase PvdQ (Pseudomonas aeruginosa (strain ATCC 15692 / DSM 22644 / CIP 104116 / JCM 14847 / LMG 12228 / 1C / PRS 101 / PAO1)) (UniProt Q9I194)
Test: PvdQ acylase enzyme activity blockers – biochemical, fluorescence, plate reader and imaging, cherry-picks, dose response (AID 493231);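 further: more negative values mean stronger inhibition of the acylase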
Conditions: purified PvdQ acylase, fluorogenic substrate; series mostly up to 10 µM

Chain of Acyl-homoserine lactone acylase PvdQ (Pseudomonas aeruginosa (strain ATCC 15692 / DSM 22644 / CIP 104116 / JCM 14847 / LMG 12228 / 1C / PRS 101 / PAO1)) (Q9I194 whole entry, looked up): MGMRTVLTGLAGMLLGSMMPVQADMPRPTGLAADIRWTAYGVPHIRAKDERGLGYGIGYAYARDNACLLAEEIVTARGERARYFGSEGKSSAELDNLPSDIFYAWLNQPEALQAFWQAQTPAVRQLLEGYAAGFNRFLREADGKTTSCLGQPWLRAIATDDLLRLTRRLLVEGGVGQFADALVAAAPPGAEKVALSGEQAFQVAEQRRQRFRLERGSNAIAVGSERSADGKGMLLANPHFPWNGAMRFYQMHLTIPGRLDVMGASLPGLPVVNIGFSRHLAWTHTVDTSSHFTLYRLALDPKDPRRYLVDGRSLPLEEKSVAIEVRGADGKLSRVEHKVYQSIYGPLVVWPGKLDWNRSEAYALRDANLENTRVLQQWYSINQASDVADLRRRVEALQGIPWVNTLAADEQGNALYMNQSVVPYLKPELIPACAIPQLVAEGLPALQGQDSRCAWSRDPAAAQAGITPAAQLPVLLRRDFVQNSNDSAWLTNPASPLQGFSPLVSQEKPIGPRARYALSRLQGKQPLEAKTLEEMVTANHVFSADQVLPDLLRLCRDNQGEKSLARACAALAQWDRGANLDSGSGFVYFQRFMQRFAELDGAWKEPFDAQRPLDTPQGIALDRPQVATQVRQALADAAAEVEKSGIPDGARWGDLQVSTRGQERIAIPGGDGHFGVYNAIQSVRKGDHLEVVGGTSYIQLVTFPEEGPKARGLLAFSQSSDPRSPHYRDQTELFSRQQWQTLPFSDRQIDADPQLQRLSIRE

Structure (SMILES)	outcome
Cc1cc(N(CCCl)CCCl)ccc1C=NNC(=O)c1cccnc1	inactive
CC1(C)CC2(CCO1)NCCN1C(=O)CSC12 (stereo not drawn)	inactive
O=[N+]([O-])c1ccc2c(c1)Cc1cc(O)ccc1-2	inactive
